Activity calls are given as the source filed them.
Tests used:
Albumin (Bos taurus) = Albumin (Bos taurus) (UniProt P02769); experiment: compounds binding labelled BSA control protein – biochemical, small-molecule microarray, Alexa647 label, 635/667 nm fluorescence, artefact control for SMM control protein annotation, profiling panel (AID 1118); details: BSA-A647 binding, fluorescence 635 nm, higher = more signal;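 note: score merges 667 nm emission intensity and signal-to-noise per printed compound spot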
Albumin (Bos taurus), sequence (P02769 whole entry, looked up): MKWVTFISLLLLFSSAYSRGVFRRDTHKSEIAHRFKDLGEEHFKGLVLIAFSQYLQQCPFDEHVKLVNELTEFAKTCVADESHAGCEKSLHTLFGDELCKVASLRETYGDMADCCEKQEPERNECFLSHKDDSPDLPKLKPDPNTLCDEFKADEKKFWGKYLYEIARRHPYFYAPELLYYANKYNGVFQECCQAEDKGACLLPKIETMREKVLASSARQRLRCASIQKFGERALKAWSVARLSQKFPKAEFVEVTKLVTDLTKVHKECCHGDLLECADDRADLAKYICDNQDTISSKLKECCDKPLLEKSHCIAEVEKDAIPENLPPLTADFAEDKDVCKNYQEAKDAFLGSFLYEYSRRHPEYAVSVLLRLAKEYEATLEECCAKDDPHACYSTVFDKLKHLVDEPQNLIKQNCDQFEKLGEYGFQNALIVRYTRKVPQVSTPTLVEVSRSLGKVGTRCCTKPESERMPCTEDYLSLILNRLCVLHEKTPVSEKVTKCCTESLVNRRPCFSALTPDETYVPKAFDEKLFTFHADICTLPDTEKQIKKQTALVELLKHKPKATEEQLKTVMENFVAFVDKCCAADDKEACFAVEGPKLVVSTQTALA

[1] = probe aXIP binding to arrayed compounds – biochemical, NeuroSMM set, 635/667 nm fluorescence, primary screen (AID 1119); details: small-molecule microarray, higher = more signal, called active from +8 up or from −8 down;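 note: probe is the protein aXip251-270 applied at 1 µg/mL to compound-printed slides; binding of probe to printed compounds measured as 667 nm fluorescence plus signal to noise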
[2] = probe aNOTCH3 binding on compound microarray – biochemical, small-molecule microarray, 635/667 nm fluorescence, primary screen (AID 1120); details: higher = more signal;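 note: probe is a biotin-tagged antibody raised against NOTCH3 rather than NOTCH3 protein; score merges spot fluorescence near 667 nm with spot signal to noise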
[3] = probe aNOTCH2 binding on compound microarray – biochemical, small-molecule microarray, 635/667 nm fluorescence, primary screen (AID 1121); details: higher = more signal;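 note: score merges feature fluorescence read at 667 nm with its signal to noise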
[4] = target: Carbonic anhydrase 2 (Homo sapiens) (UniProt P00918); experiment: compounds binding carbonic anhydrase 2 – biochemical, small-molecule microarray, Alexa647-labelled CAII, profiling panel (AID 1122); details: CAII-A647 binding fluorescence, higher = more signal
[5] = COS7 lysate on small-molecule microarray, probe aHis, 635 nm (AID 1123); details: COS7 cell lysate, fluorescence, higher = more signal;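 note: z-score combines 667nm fluorescence intensity with signal-to-noise per printed compound spot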
[6] = probe aLAP1 signal on lysate-treated microarray – cell lysate, small-molecule microarray, COS7 lysate, primary screen (AID 1124); details: probe aLAP1, fluorescence, higher = more signal;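 note: lysate comes from COS7 cells expressing LAP1 and is applied at 0.3 µg/mL; score merges spot fluorescence near 667 nm with signal-to-noise over triplicate slides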
Sam68 (KHDRBS1) = experiment: compounds binding KHDRBS1 protein – biochemical, small-molecule microarray, 635 nm fluorescence, primary screen (AID 1125); details: higher = more signal;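 note: score merges 667 nm channel intensity with signal to noise over triplicate slides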
[7] = tested on: Chordin-like protein 2 (CHRDL2); experiment: compounds binding chordin-like 2 – biochemical, small-molecule microarray, 635 nm fluorescence, primary screen (AID 1126); details: fluorescence 635 nm, higher = more signal;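 note: printed compound slides probed with Chrdl2 protein at 4 µg/mL for 1 h at 4 C; score merges 667 nm emission intensity with signal to noise over three replicate slides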
[8] = target: Concanavalin-A (Canavalia ensiformis) (UniProt P02866); experiment: compounds binding concanavalin A lectin – biochemical, small-molecule microarray, Alexa647 label, 635 nm, artefact control for SMM control protein annotation, primary screen (AID 1127); details: ConA-A647 binding fluorescence, higher = more signal;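 note: z combines 667 nm emission intensity with signal-to-noise across three replicate slides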
Concanavalin-A (Canavalia ensiformis), sequence (P02866 whole entry, looked up): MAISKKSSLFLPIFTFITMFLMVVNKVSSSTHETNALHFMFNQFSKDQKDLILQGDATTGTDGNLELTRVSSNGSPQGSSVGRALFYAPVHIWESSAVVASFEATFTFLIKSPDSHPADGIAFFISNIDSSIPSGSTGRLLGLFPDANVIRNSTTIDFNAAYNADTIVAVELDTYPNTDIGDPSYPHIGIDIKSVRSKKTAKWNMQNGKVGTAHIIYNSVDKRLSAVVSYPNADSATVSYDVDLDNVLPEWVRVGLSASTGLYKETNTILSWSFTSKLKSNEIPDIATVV

[9] = compounds binding Alexa647 anti-His antibody – biochemical, small-molecule microarray, 635 nm fluorescence, artefact control for SMM control protein annotation, primary screen (AID 1128); details: higher = more signal;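 note: score merges feature fluorescence with signal-to-noise for each printed compound spot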
[10] = tested on: Human papillomavirus type 1a E7 protein (residues 1-88); experiment: HPV1a E7 small-molecule binders, primary screen, biochemical, small-molecule microarray, residues 1-88, 635 nm (AID 1129); details: small-molecule microarray binding, fluorescence 635 nm; higher = more signal
[11] = target: Focal adhesion kinase 1 (Homo sapiens) (UniProt Q05397); experiment: PTK2 protein binding on printed compound slides – biochemical, small-molecule microarray, 635/667 nm fluorescence, BSA, DTT, primary screen (AID 1130); details: 635 nm fluorescence, higher = more signal;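 note: composite of spot emission at 667 nm and signal to noise over triplicate slides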
Focal adhesion kinase 1 (Homo sapiens), sequence (Q05397 whole entry, looked up): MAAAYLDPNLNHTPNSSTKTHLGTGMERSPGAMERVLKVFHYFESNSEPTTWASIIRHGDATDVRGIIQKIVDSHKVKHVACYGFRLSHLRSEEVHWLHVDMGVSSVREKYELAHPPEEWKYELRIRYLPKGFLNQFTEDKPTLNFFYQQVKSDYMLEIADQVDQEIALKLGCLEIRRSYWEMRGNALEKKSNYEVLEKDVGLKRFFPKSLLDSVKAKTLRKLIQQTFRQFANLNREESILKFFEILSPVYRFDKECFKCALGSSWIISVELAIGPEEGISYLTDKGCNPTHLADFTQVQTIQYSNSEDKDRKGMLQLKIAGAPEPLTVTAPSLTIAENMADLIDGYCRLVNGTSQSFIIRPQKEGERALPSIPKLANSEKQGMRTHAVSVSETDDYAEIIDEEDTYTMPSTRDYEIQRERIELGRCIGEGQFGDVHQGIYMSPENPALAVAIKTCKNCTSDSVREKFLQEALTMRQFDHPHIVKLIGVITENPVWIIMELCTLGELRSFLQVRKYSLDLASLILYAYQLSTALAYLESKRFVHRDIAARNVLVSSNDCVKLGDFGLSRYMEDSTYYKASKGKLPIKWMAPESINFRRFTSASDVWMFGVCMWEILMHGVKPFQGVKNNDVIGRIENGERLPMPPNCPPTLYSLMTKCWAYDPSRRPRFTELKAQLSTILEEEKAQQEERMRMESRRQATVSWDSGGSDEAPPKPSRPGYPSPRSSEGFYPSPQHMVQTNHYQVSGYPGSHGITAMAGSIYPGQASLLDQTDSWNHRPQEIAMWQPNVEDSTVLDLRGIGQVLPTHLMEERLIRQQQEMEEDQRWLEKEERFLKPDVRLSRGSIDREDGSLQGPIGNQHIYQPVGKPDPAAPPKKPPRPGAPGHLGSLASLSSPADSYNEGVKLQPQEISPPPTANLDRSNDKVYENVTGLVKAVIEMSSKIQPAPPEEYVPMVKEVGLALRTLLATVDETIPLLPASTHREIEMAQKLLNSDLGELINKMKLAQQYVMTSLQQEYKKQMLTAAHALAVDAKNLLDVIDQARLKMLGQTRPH

[12] = tested on: Fibrinogen (Alexa647-labelled); experiment: Alexa647-fibrinogen binding to printed small molecules – biochemical, small-molecule microarray, 635/667 nm fluorescence, artefact control for SMM control-protein annotation, profiling panel (AID 1131); details: fibrinogen-A647 binding fluorescence, higher = more signal;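 note: z-score merges 667 nm fluorescence with per-spot signal-to-noise over triplicate slides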
[13] = target: Follistatin (Homo sapiens) (UniProt P19883); experiment: FST protein binding to printed compounds – biochemical, small-molecule microarray, 635/667 nm fluorescence, primary screen (AID 1132); details: 635 nm fluorescence, higher = more signal
Follistatin (Homo sapiens), sequence (P19883 whole entry, looked up): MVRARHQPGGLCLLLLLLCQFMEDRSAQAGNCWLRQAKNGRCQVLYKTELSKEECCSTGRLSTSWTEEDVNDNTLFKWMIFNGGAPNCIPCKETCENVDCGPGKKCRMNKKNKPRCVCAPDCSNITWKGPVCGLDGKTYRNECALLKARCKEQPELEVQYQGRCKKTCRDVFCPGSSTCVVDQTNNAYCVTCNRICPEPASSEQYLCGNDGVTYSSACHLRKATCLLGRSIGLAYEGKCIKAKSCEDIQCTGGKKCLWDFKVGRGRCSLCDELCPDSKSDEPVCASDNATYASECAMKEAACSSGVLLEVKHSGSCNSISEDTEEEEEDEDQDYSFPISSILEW

[14] = target: Fibroblast growth factor 2 (Homo sapiens) (UniProt P09038); experiment: basic fibroblast growth factor binding to printed compounds – biochemical, small-molecule microarray, 635/667 nm fluorescence, primary screen (AID 1133); details: FGF2, fluorescence 635/667, higher = more signal
Fibroblast growth factor 2 (Homo sapiens), sequence (P09038 whole entry, looked up): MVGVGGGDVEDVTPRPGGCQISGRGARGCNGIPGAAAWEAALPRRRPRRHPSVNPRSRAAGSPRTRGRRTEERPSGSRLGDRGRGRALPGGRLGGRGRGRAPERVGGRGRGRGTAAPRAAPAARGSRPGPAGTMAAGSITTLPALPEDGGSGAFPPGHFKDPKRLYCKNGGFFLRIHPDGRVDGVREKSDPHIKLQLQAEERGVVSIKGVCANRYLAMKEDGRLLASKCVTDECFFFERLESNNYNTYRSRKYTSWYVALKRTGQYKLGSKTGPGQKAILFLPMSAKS

[15] = JC-1 mitochondrial potential readout, lung cancer cells – cell-based, A549, JC-1 fluorescence, basal, 24 h, 100 nL, profiling panel (AID 1138); details: higher = more signal;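 note: A549 lung adenocarcinoma cells under basal conditions with no added stimulus; test concentration not given here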
Lefty1 = Lefty1 protein binding to printed compounds – biochemical, small-molecule microarray, 635/667 nm fluorescence, primary screen (AID 1139); details: fluorescence 635/667, higher = more signal
[16] = tested on: wheat germ agglutinin (Triticum aestivum), Alexa647-labelled; experiment: Alexa647-WGA lectin binding to printed small molecules – biochemical, small-molecule microarray, 635/667 nm fluorescence, artefact control for SMM control-protein annotation, profiling panel (AID 1140); details: WGA-A647 binding, 635 nm fluorescence, higher = more signal;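 note: score merges 667 nm feature emission with signal to noise over triplicate slides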
[17] = target: Luciferin 4-monooxygenase (Photinus pyralis) (UniProt P08659); experiment: inhibition of purified Photinus pyralis luciferase – biochemical, luminescence, purified enzyme, 2006 set, primary screen (AID 1141); details: purified firefly luciferase, SteadyGlo luminescence, 30 min; higher = more signal, called active from +8 up or from −8 down;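 note: cell-free assay with purified firefly luciferase at 100 ng per well in PBS; test concentration not given here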
Luciferin 4-monooxygenase (Photinus pyralis), sequence (P08659 whole entry, looked up): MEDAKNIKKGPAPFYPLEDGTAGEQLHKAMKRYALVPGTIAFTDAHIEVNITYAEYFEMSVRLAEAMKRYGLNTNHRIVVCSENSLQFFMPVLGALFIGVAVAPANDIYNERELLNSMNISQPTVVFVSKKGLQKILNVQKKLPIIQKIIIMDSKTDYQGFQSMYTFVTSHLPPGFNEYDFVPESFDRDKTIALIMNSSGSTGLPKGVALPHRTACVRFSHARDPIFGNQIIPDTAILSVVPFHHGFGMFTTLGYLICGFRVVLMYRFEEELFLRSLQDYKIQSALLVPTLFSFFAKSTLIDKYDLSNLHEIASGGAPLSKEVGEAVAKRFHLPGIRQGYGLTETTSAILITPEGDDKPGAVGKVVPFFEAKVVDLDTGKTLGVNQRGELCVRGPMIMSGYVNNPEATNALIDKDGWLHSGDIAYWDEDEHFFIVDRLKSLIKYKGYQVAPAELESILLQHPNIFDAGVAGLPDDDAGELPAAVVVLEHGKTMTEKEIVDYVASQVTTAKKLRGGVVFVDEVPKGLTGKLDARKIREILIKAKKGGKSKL

| Structure (SMILES) | composite z-score (Albumin (Bos taurus)) | composite Z-score [1] | composite z-score [2] | composite z-score [3] | composite z-score [4] | composite z-score [5] | composite z-score [6] | composite z-score (Sam68 (KHDRBS1)) | composite z-score [7] | composite z-score [8] | composite z-score [9] | composite z-score [10] | composite z-score [11] | composite z-score [12] | composite z-score [13] | composite z-score [14] | z-score [15] | composite z-score (Lefty1) | composite z-score [16] | z-score [17] |
| --- | --- | --- | --- | --- | --- | --- | --- | --- | --- | --- | --- | --- | --- | --- | --- | --- | --- | --- | --- | --- |
| CCCCC(=C=CC[C@H](O)c1ccc(OCCO)cc1)CCO | 0.837 | 0.0311 (inactive) | -0.121 | -0.0795 | 0.694 | 1.55 | 0.251 | 0.195 | -1.13 | -0.727 | -0.582 | 0.0547 | 0.0832 | -1.64 | -0.232 | -0.674 | 0.25 | 0.282 | 0.717 | -0.98 (inactive) |
| [N-]=[N+]=NCc1ccccc1[C@@H]1OC(c2ccc(OCCCO)cc2)=N[C@]1(CCS(=O)(=O)c1ccccc1)C(=O)O | 0.951 | 0.0313 (inactive) | 0.0311 | -0.0145 | 0.786 | 1.6 | 0.0649 | 0.585 | -1.92 | 0.448 | 0.843 | 0.843 | 0.809 | 0.839 | 0.0575 | -0.517 | -0.586 | 0.381 | 1.17 | -5.21 (inactive) |
| CCOC(=O)C1=C[C@@H](C(C)(C)C)N(S(=O)(=O)c2ccc(C)cc2)[C@H]1c1cccc2ccccc12 | 0.261 | 0.592 (inactive) | 0.0327 | -0.101 | 0.312 | 1.76 | 0.0493 | 1.05 | -0.516 | 1.05 | 1.15 | 0.716 | 0.191 | 0.896 | 0.466 | -0.195 | 2.89 | 0.139 | 0.437 | 0.908 (inactive) |
| COC(=O)[C@@]1(Cc2ccccc2)[C@H]2c3cc(C(=O)N4CCCC4)n(CCc4ccccn4)c3C[C@H]2CN1C(=O)c1ccccc1 | 1.06 | -1.17 (inactive) | 0.682 | 0.133 | 0.88 | 3.46 | 0.589 | 0.761 | -0.607 | 0.606 | -0.295 | 1.28 | 1.34 | 1.01 | 0.758 | -0.28 | -0.0942 | 0.0814 | 1.16 | 2.38 (inactive) |
| CO[C@H]1O[C@H](CO)[C@@H](OC(=O)Nc2ccccc2)[C@H](OC(=O)c2cc3ccccc3[nH]2)[C@H]1OC(=O)c1cc2ccccc2[nH]1 | 0.124 | 1.12 (inactive) | -0.0368 | -0.0166 | 0.793 | 0.68 | 0.94 | 0.396 | 0.132 | 0.282 | 0.568 | 0.181 | 0.353 | 0.475 | 1.13 | 1.61 | 0.132 | 0.532 | 0.562 | -0.378 (inactive) |
| COc1cccc(C)c1NC(=O)O[C@H]1[C@H](OC(=O)Nc2ccccc2-c2ccccc2)[C@H](OC(=O)Nc2ccccc2-c2ccccc2)[C@@H](OC)O[C@@H]1CO | 0.816 | 0.497 (inactive) | 0.233 | 0.0149 | 0.434 | 0.947 | 0.429 | 1.29 | 0.494 | 1.15 | 0.528 | 1.22 | 0.588 | 0.974 | 1.35 | 0.79 | -0.41 | 0.906 | 0.79 | -0.33 (inactive) |
| C=CCC(OC(C)=O)[C@@H]1[C@@H](N(Cc2cccc3ccccc23)C(=O)Cc2ccc(OC)cc2)c2cc(OCCCO)ccc2N1C(=O)c1ccc(-c2ccccc2)cc1 (stereo not given in full) | 0.249 | -0.166 (inactive) | -0.0647 | -0.0895 | -0.0283 | 0.917 | 0.181 | -0.189 | 0.0133 | -0.285 | -0.328 | -0.127 | 0.0862 | 0.701 | 0.662 | 0.394 | 0.0256 | -0.47 | 0.297 | 0.828 (inactive) |
| COC(=O)[C@]1(CCS(=O)(=O)c2ccccc2)N=C(c2ccc(OCCCO)cc2)O[C@@H]1c1ccccc1N=[N+]=[N-] | -0.325 | 0.0652 (inactive) | 0.359 | 0.142 | 0.78 | 2.93 | 0.612 | 1.29 | 0.412 | 1.19 | 3.54 | 1.27 | 0.263 | 0.906 | 1.39 | 1.75 | -0.447 | 0.387 | 1.09 | -1.32 (inactive) |
| CCCC#C[Si](O[C@H](CC)c1cn([C@H](C)c2ccccc2)nn1)(C(C)C)C(C)C | 0.468 | 0.381 (inactive) | -0.112 | -0.0317 | 0.26 | 0.47 | -0.0249 | 0.702 | 0.169 | 0.488 | 0.439 | 0.625 | 0.986 | 0.856 | 0.297 | 0.484 | 1.04 | 0.23 | 0.06 | -1.08 (inactive) |
| COCCOC(=O)N1C(=O)[C@@]2(c3cc(C#CC4=CCCCC4)ccc31)[C@H](c1ccccc1OCCO)N1[C@H](c3ccccc3)[C@H](c3ccccc3)OC(=O)[C@H]1[C@@H]2C(=O)N1CCN(c2ncccn2)CC1 | 0.326 | -0.17 (inactive) | 0.212 | -0.154 | 0.214 | 0.634 | 0.297 | 1.06 | 0.374 | 1.06 | 0.624 | 1.15 | 0.732 | 0.635 | 0.76 | 0.779 | -1.05 | 0.772 | 0.343 | -1.47 (inactive) |
| C=CCC(OC(C)=O)[C@@H]1[C@@H](N(Cc2ccc(-c3ccccc3)cc2)C(=O)c2ccc(-c3ccccc3)cc2)c2cc(OCCCO)ccc2N1C(=O)c1ccc2ccccc2c1 (stereo not given in full) | -0.186 | -0.473 (inactive) | -0.0208 | -0.115 | 0.212 | 0.937 | -0.129 | 0.352 | 0.0949 | -0.38 | -0.162 | 0.0751 | -0.138 | -0.239 | 0.707 | -0.193 | 0.657 | 0.476 | -0.094 | -0.424 (inactive) |

From PubChem BioAssay
